Assay results as given in PubChem BioAssay (NCATS).
Where “and” joins values, the source holds several entries; their conditions need not be identical. Identical values can stand only once. Results filed as inconclusive are left out. Entries that show only a call come without a potency. Calls of active or inactive are those of the source. Unless noted, calls follow the shape of the full dose curve.

What was measured:
[1] = Confirmatory qHTS for VERO E6 Cytotoxicity Assay: Counterscreen for SARS-CoV-2 CPE Assay (AID 1508605); also: nearly all actives have a fitted effect of over 60% in size; also: potency is read from the fitted curve at half-maximal effect
[2] = Confirmatory qHTS for activators (rescue) of SARS-CoV-2 Cytopathic Effect (CPE) (AID 1508606); also: nearly all actives have a fitted effect of over 70% in size; also: potency is read from the fitted curve at half-maximal effect
CRL-7250 = normal cell line; assay: qHTS assay to identify novel small-molecules to repurpose for Merkel cell carcinoma treatment (AID 1296009; active = well fitted inhibition curve with a large enough effect; also: nearly all actives have a fitted effect of over 60% in size); settings: MCC and control cell lines, CellTiter-Glo viability, 72 h; series mostly up to 92 µM
Procedure, shortened: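 72 hr, 37 degree celsius; NPC 8-pt / MIPE 11-pt dose response; compound pinned in DMSO; CellTiter-Glo, 10 min RT, luminescence; normalized to no-cell and DMSO controls.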

[3] = Primary qHTS for Huh7 cytotoxicity: counterscreen for inhibitors of MERS-S pseudotyped particle cell entry (AID 1479147); settings: outcome: dose series up to 57.1 µM unless noted
[4] = Primary qHTS for inhibitors of MERS-S pseudo-typed particle cell entry (AID 1479149); also: nearly all actives have a fitted effect of over 60% in size
[5] = Primary qHTS for Vero E6 cytotoxicity: counterscreen for inhibitors of SARS-S pseudo-typed particle cell entry (AID 1479150); settings: outcome: dose series up to 57.1 µM unless noted
[6] = Primary qHTS to identify inhibitors of SARS-CoV-2 cell entry (AID 1645846); settings: activity change, negative = inhibition: at 57.1 µM (top of the series) unless noted; also: nearly all actives have a fitted effect of over 45% in size
Procedure, shortened: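 Inhibition of spike-mediated entry was scored in human ACE2-transfected Expi293F cells. Particles were MLV-pseudotyped with Wuhan-Hu-1 S carrying a 19-aa C-terminal deletion; signal was luciferase after two days, scaled between spike PP and fusion-protein-free PP.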

[7] = Confirmatory qHTS to identify inhibitors of SARS-CoV-2 cell entry (AID 1645844); also: nearly all actives have a fitted effect of over 45% in size; also: potency is read from the fitted curve at half-maximal effect
Procedure, shortened: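 Luminescence from a luciferase reporter, read 48 hr after pseudotyped-particle addition, gives entry signal, normalised to spike-bearing PP wells and bald PP lacking fusion protein wells. Cells are Expi293F stably expressing human ACE2, compound-pretreated 1 hr.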

[8] = Cytotoxicity counterscreen for inhibitors of SARS-CoV-2 cell entry (AID 1645845); also: nearly all actives have a fitted effect of over 50% in size
Procedure, shortened: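 48 h compound treatment (after 1 h preincubation), HEK293-ACE2 cells, 37 C/5% CO2; ATP luminescence endpoint; normalized to cell wells and media blanks.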

[9] = VSVG counterscreen qHTS to identify inhibitors of SARS-CoV-2 cell entry (AID 1645847); also: nearly all actives have a fitted effect of over 65% in size
Procedure, shortened: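 Luminescence from a luciferase reporter, normalised to bald particle and VSV-G pseudotyped particle wells, is the read-out. Cells are HEK293 expressing human ACE2, exposed to compound 1 h before a 48 h particle infection at 37 °C.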

[10] = Primary qHTS for inhibitors of SARS-S pseudo-typed particle cell entry (AID 1479145); also: nearly all actives have a fitted effect of over 45% in size
[11] = qHTS for inhibitors of Rabies Virus screened against the NCATS CANVASS Library (AID 1347402)
[12] = qHTS for Inhibitors of the Functional Ribonucleoprotein Complex (vRNP) of Lymphocytic Choriomeningitis Arenaviruses (LCMV): Viability assay - alamar blue signal for LCMV Primary Screen (AID 1347085; calls by dose curve; tested in HEK293 reporter line; also: nearly all actives have a fitted effect of over 80% in size; also: potency is read from the fitted curve at half-maximal effect)
[13] = target: Nucleoprotein (Lymphocytic choriomeningitis virus (strain Armstrong)) (UniProt P09992); assay: qHTS for Inhibitors of the Functional Ribonucleoprotein Complex (vRNP) of Lymphocytic Choriomeningitis Arenaviruses (LCMV): LCMV Primary Screen - GLuc reporter signal (AID 1347086); also: potency is read from the fitted curve at half-maximal effect; nearly all actives have a fitted effect of over 70% in size
Sequence of Nucleoprotein (Lymphocytic choriomeningitis virus (strain Armstrong)) (P09992 whole entry, looked up): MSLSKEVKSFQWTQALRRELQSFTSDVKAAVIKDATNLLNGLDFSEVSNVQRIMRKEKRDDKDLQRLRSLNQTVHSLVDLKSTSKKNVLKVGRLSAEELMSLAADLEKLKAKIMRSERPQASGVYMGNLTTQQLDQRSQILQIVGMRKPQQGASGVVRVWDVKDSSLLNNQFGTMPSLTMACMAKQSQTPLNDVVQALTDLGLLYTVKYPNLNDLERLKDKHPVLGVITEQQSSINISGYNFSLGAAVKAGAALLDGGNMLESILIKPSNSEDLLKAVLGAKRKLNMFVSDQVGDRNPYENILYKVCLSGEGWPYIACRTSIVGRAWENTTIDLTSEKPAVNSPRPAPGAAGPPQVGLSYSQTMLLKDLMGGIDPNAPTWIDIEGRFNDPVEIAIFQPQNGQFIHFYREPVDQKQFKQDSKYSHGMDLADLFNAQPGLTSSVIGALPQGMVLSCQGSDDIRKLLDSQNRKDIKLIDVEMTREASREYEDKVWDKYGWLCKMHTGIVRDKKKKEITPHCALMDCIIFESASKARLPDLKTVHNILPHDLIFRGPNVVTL

## Cn1nc(C(C)(C)C)cc1C(=O)N[C@@H](Cc1cccc(Cl)c1)C(=O)NCC#N
[1]
  Potency: inactive
[2]
  Potency: 0.224 µM (active)
CRL-7250
  Potency: inactive

## C[C@H](O)[C@H](O)[C@H]1CNc2nc(N)[nH]c(=O)c2N1
[3]
  outcome: inactive
[4]
  Potency: inactive
[5]
  outcome: inactive
[6]
  activity change, negative = inhibition: -28%
CRL-7250
  Potency: inactive

## COc1ccccc1OCCNCC(O)CCOc1cccc2[nH]c3ccccc3c12 (stereo not given)
[1]
  Potency: inactive
[2]
  Potency: 10 µM (active)
CRL-7250
  Potency: inactive

## CCOC(=O)[C@H]1O[C@@H]1C(=O)N[C@@H](CC(C)C)C(=O)NCCC(C)C
[7]
  Potency: 0.0681 µM (active)
[8]
  Potency: inactive
CRL-7250
  Potency: inactive

## CC[C@@](C)(Nc1ccnc(-c2c[nH]c3ncccc23)n1)C(=O)NCC(F)(F)F
[7]
  Potency: inactive
[8]
  Potency: inactive
[6]
  activity change, negative = inhibition: -38.3%
[9]
  Potency: inactive
CRL-7250
  Potency: inactive

## C[C@@H]1O[C@@H](O[C@H]2[C@H](OC(=O)[C@]34CCC(C)(C)C[C@H]3C3=CCC5[C@@]6(C)C[C@H](O)[C@H](O[C@@H]7O[C@H](CO)[C@@H](O)[C@H](O)[C@H]7O)[C@@](C)(CO)C6[C@H](O)C[C@@]5(C)[C@]3(C)C[C@H]4O)OC[C@H](O)[C@@H]2O)[C@H](O)[C@H](O)[C@H]1O[C@@H]1OC[C@@H](O)[C@H](O[C@H]2OC[C@](O)(CO)[C@H]2O)[C@H]1O (stereo not given in full)
[1]
  activity change, negative = cytotoxic: -21.6% [at 3.67 µM] (inactive)
CRL-7250
  outcome: inactive [at 9.27 µM]

## CC(=O)OC(C)(C)/C=C/C(=O)[C@](C)(O)[C@H]1C(O)C[C@@]2(C)[C@@H]3CC=C4[C@@H](C=C(O[C@@H]5O[C@H](CO)[C@@H](O)[C@H](O)[C@H]5O)C(=O)C4(C)C)[C@]3(C)C(=O)C[C@]12C (stereo not given in full)
[10]
  Potency: inactive
[3]
  outcome: inactive [at 15.3 µM]
[4]
  Potency: inactive
[5]
  outcome: inactive [at 15.3 µM]
[8]
  Potency: inactive
CRL-7250
  Potency: inactive

## C[C@@H]1O[C@@H](O[C@H]2[C@H](OC(=O)[C@]34CCC(C)(C)C[C@H]3C3=CCC5[C@@]6(C)CC[C@H](O[C@@H]7O[C@H](CO[C@@H]8OC[C@H](O)[C@H](O)[C@H]8O)[C@@H](O)[C@H](O)[C@H]7O)C(C)(C)C6CC[C@@]5(C)[C@]3(C)C[C@H]4O)OC[C@@H](O)[C@@H]2O)[C@H](O)[C@H](O[C@@H]2OC[C@](O)(CO)[C@H]2O)[C@H]1O[C@@H]1OC[C@H](O)[C@H](O[C@@H]2OC[C@@H](O)[C@H](O)[C@H]2O)[C@H]1O (stereo not given in full)
[1]
  Potency: 1.91 µM (active)
CRL-7250
  outcome: inactive [at 9.27 µM]

## COC(=O)N(C)c1c(N)nc(-c2nn(Cc3ccccc3F)c3ncccc23)nc1N
[10]
  Potency: inactive
[3]
  outcome: inactive
[4]
  Potency: inactive
[5]
  outcome: inactive
[8]
  Potency: inactive
CRL-7250
  Potency: inactive

## C[C@]12CC[C@@H]3c4ccc(OC(=O)c5ccccc5)cc4CC[C@H]3[C@@H]1CC[C@@H]2O
[10]
  Potency: inactive
[3]
  outcome: inactive
[5]
  outcome: inactive
[8]
  Potency: inactive
[6]
  activity change, negative = inhibition: -3.2%
CRL-7250
  Potency: inactive

## COc1cc(-c2cc(-c3ccc(N4CCNCC4)cc3)cnc2C)cc(OC)c1OC
[8]
  Potency: inactive
CRL-7250
  Potency: inactive

## O=C1NC(=O)/C(=C/c2cccc(C(F)(F)F)c2)S1
[1]
  Potency: inactive
CRL-7250
  Potency: inactive

## CN1CCC(c2cn(C)c3ccc(OS(=O)(=O)c4c(F)cccc4F)cc23)CC1
[1]
  Potency: inactive
[2]
  Potency: 11.2 µM (active)
CRL-7250
  Potency: inactive

## CC(C)c1ccc2c(c1)CCC1[C@](C)(C(=O)O)CCC[C@]21C (stereo not given in full)
[11]
  outcome: inactive
CRL-7250
  Potency: inactive

## COc1ccc(CN2CCN(CCCSc3cc(C(C)(C)C)c(O)c(C(C)(C)C)c3)CC2)c(OC)c1OC
[1]
  Potency: inactive
CRL-7250
  outcome: inactive [at 9.27 µM]

## c1cc(OCCN2CCCCC2)cc(-c2n[nH]c3ccc(-c4ncn[nH]4)cc23)c1
[12]
  Potency: inactive
[8]
  Potency: inactive
CRL-7250
  Potency: inactive

## CC1(C)OC(=O)C(OCC2CC2)=C1c1ccc(S(C)(=O)=O)cc1
[3]
  outcome: inactive
[4]
  Potency: inactive
[5]
  outcome: inactive
[8]
  Potency: inactive
CRL-7250
  Potency: inactive

## CCN(CC)CCOCCOC(=O)C(CC)(CC)c1ccccc1
[3]
  outcome: inactive
[5]
  outcome: inactive
[7]
  Potency: inactive
[8]
  Potency: inactive
[9]
  Potency: inactive
CRL-7250
  Potency: inactive

## CCCSc1nc(N[C@@H]2C[C@H]2c2ccc(F)c(F)c2)c2nnn([C@@H]3C[C@H](OCCO)[C@@H](O)[C@H]3O)c2n1
[3]
  outcome: inactive
[4]
  Potency: inactive
[5]
  outcome: inactive
[8]
  Potency: inactive
CRL-7250
  Potency: inactive

## CC(=O)O[C@]1(C(C)=O)CC[C@H]2[C@@H]3C=C(Cl)C4=CC(=O)[C@@H]5C[C@H]5[C@]4(C)[C@@H]3CC[C@@]21C
[12]
  Potency: 24.3 µM (active)
CRL-7250
  Potency: inactive

## CCc1c(Cl)c(O)c(Cl)c(O)c1C(=O)O[C@H]1[C@H](O)[C@H](OC)[C@H](OC/C2=C\C=C\C[C@H](O)/C(C)=C\[C@H](CC)[C@@H](O[C@@H]3OC(C)(C)[C@@H](OC(=O)C(C)C)[C@H](O)[C@@H]3O)/C(C)=C/C(C)=C/C[C@@H]([C@@H](C)O)OC2=O)O[C@@H]1C
[10]
  Potency: inactive
[3]
  outcome: inactive
[5]
  outcome: inactive
CRL-7250
  Potency: inactive

## CCC(=O)NS(=O)(=O)c1ccc(-c2c(-c3ccccc3)noc2C)cc1
[10]
  Potency: inactive
[3]
  outcome: inactive
[4]
  Potency: inactive
[5]
  outcome: inactive
[8]
  Potency: inactive
[6]
  activity change, negative = inhibition: -22.2% and -23.1%
CRL-7250
  Potency: inactive

## CCC(=O)c1cc(-c2ccc(Cl)cc2)n(-c2ccc(S(N)(=O)=O)cc2)c1C
[1]
  Potency: inactive
[2]
  Potency: inactive
CRL-7250
  Potency: inactive

## Cc1onc(-c2ccccc2)c1C(=O)N[C@@H]1C(=O)N2[C@@H]1SC(C)(C)[C@@H]2C(=O)O
[10]
  Potency: inactive
[3]
  outcome: inactive
[4]
  Potency: inactive
[5]
  outcome: inactive
[6]
  activity change, negative = inhibition: -25.7%
CRL-7250
  Potency: inactive

## COc1ccccc1OCCN1CC(COc2cccc3[nH]c4ccccc4c23)OCC1=O (stereo not given)
[1]
  Potency: inactive
[2]
  Potency: inactive
CRL-7250
  Potency: inactive

## Cc1c(C)n(Cc2ccc(-c3ccccc3C(=O)O)cc2)c2ccc(C(=O)N[C@@H](C)c3ccc([N+](=O)[O-])cc3)cc12
[13]
  Potency: 4.85 µM (active)
CRL-7250
  Potency: inactive

## O=c1[nH]c2ccccc2n1CCN1CCN(c2cccc(C(F)(F)F)c2)CC1
[3]
  outcome: inactive
[5]
  outcome: inactive
[8]
  Potency: inactive
CRL-7250
  Potency: inactive

## CN(C)CCOc1cc(-c2cn[nH]c2)ccc1NC(=O)C1COc2ccccc2O1 (stereo not given)
[12]
  Potency: 27.3 µM (active)
[8]
  Potency: inactive
[6]
  activity change, negative = inhibition: -42.9%
CRL-7250
  Potency: inactive

## Cc1[nH]c(/C=C2\C(=O)Nc3ccc(S(=O)(=O)N(C)c4cccc(Cl)c4)cc32)c(C)c1C(=O)N1CCN(C)CC1
[1]
  Potency: inactive
[2]
  Potency: inactive
[8]
  Potency: inactive
CRL-7250
  Potency: inactive

## COc1ccc2c3c1O[C@H]1C[C@@H](O)C=C[C@@]31CCN(C)C2
[10]
  Potency: inactive
[3]
  outcome: inactive
[4]
  Potency: inactive
[5]
  outcome: inactive
[8]
  Potency: inactive
[6]
  Potency: inactive
CRL-7250
  Potency: inactive

## N#Cc1ccc(COC[C@H]2O[C@@H](n3c(NCc4ccc(Cl)c(Cl)c4)nc4c(N)ncnc43)[C@H](O)[C@@H]2O)cc1
[8]
  Potency: inactive
CRL-7250
  Potency: inactive

## CCc1cccc(CC)c1-n1c(C=C(C)C)c(C(=O)N2CCNCC2)cc(-c2nc(-c3ccc(C(F)(F)F)cc3)cs2)c1=O
[1]
  Potency: inactive
[2]
  Potency: inactive
CRL-7250
  Potency: inactive

## CC1=C2C(=O)O[C@@H](c3ccoc3)[C@]2(C)CCC1
[11]
  outcome: inactive
CRL-7250
  Potency: inactive

## CN(C)S(=O)(=O)c1ccc(NC(=S)N2CCC(C(O)(c3ccccc3)c3ccccc3)CC2)cc1
[1]
  Potency: inactive
CRL-7250
  Potency: inactive

## O=C(Nc1ccccc1)Nc1ccc(-c2ccc(C(=O)[C@H]3CCC[C@H]3C(=O)O)cc2)cc1
[12]
  Potency: inactive
CRL-7250
  Potency: inactive

## CCOc1nc2cccc(C(=O)OCc3oc(=O)oc3C)c2n1Cc1ccc(-c2ccccc2-c2noc(O)n2)cc1
[10]
  Potency: inactive
[3]
  outcome: inactive
[4]
  Potency: inactive
[5]
  outcome: inactive
[8]
  Potency: inactive
[6]
  activity change, negative = inhibition: -28.5%
CRL-7250
  Potency: inactive
